EBV LMP1 NFkB = inhibitors of Epstein-Barr LMP1-induced NF-kappaB reporter | LMP1-induced NF-kappaB luciferase reporter cells, luminescence | inhibition, % at 12.5 µM | actives 0.69% (n = 350,000) | AID 504558; in the data active = inhibition above about 41%; inconclusive = no clear call, values can overlap the other calls;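 also: 0% = neutral control wells and 100% = reference inhibitor control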
LGR2 inh = blocks bursicon-induced cAMP signaling via Drosophila LGR2; inhibition, % at 9.99 µM; actives 0.35% (n = 380,000); HEK293 LGR2, CRE-luciferase, bursicon-stimulated, 4 h;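 active = drop in luminescence signal, shown as inhibition above about 50% in the replicate tests, limit read from the data, passing the limit was not always enough; inconclusive = probably only some replicates passing the limit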;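 also: agonist challenge used bursicon conditioned medium at about half maximal strength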
TROY signal inh = inhibitors of TROY-dependent NF-kB signaling. actives 0.98% (n = 360,000). Q293 LMP1-TROYcd NF-kB luciferase reporter, 4 h. AID 1347056. inhibition, % at 10 µM;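 active = compounds whose plate-normalised and pattern-corrected inhibition of the luciferase reporter signal at the single screening dose is 50% or more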
TWEAK Fn14 block = TWEAK-Fn14 signaling inhibition | TWEAK-stimulated Fn14 reporter cells, luciferase luminescence, 8 h | inhibition, % at 10 µM | actives 2% (n = 360,000) | AID 1159606; in the data active = inhibition above about 50%
TRPM1 prom inh = MITF TRPM1 promoter inhibition in SK-MEL-5 cells. SK-MEL-5 TRPM1 promoter luciferase, 24 h. inhibition, % at 12.5 µM. actives 0.83% (n = 330,000);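 active = mean inhibition across replicates of 60% or more, whatever share of single replicates reaches that level; inconclusive = some that reach 60%, reason not given; inactive = mean inhibition across replicates below 60%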
MITF act = MITF TRPM1 promoter activation in melanoma cells; SK-MEL-5 TRPM1-promoter luciferase, 24 h; % of positive control, neutral wells = 0; activation, % at 12.5 µM; actives 0.75% (n = 300,000);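 active = mean activation of at least 80% with every replicate also reaching 80%; inconclusive = mean reaches 80% but some replicate falls short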;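 also: 0% = neutral control wells and 100% = parthenolide positive control wells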
Starred values were filed as active, the others as inactive; ? = inconclusive; . = no result shown. Shown are actives, neighbours in structure and some others; about 3% of the full set was active somewhere.

SMILES | EBV LMP1 NFkB | LGR2 inh | TROY signal inh | TWEAK Fn14 block | TRPM1 prom inh | MITF act
O=C(NC(=S)Nc1ccccc1N1CCCC1)c1ccccc1Br | -7.0 | 12.4 | 7.2 | 23.0 | 3.2 | -3.8
O=C(NNc1c2ccccc2nc2ccccc12)c1cccc(O)c1 | 19.6 | -1.7 | 1.1 | -19.0 | 0.1 | -6.5
Cc1cc(Nc2cccc(Cl)c2)nc(N2CCOCC2)n1 | -36.3 | 20.8 | 90.6* | 92.5* | -10.9 | 4.4
CCc1cc(OCCN(C)C)ccc1Cl | 3.1 | -0.8 | 1.8 | -2.4 | 14.9 | -13.7
CCc1nnc(NC(=O)c2nc(Cl)ccc2Cl)s1 | -6.2 | 5.6 | -23.4 | -6.3 | 1.0 | 1.1
C/C=C/c1ccc([C@H]2[C@H]3CN(C(=O)Nc4ccc(OC)cc4)CC(=O)N3[C@H]2CO)cc1 | . | -6.0 | . | . | . | .
CO[C@H]1CN(C)C(=O)c2cc(NC(=O)C3CCC3)ccc2OC[C@@H](C)N(C(=O)CN(C)C)C[C@@H]1C | . | 7.5 | . | . | . | .
O=C(COc1ccccc1Cl)NC(=O)NC1CCCC1 | -20.3 | . | -75.6 | -29.1 | -95.0 | 97.0*
CC(C)Oc1ccc(C(=O)Nc2nc3ccccc3[nH]2)cc1 | 69.9* | 93.7* | 82.0* | 97.7* | 79.7* | -80.8
Oc1ccc(Nc2nc3ccccc3nc2Nc2ccc(O)cc2)cc1 | 15.4 | . | -37.4 | 76.1* | 65.8* | .
CN1C(=O)C(Cl)(Cl)C(=O)c2ccccc21 | -4.8 | . | 11.7 | 50.9* | 10.2 | -6.4
COc1ccc(NC(=O)N(C)C[C@H]2Oc3ccc(NC(=O)NC4CCCCC4)cc3C(=O)N([C@@H](C)CO)C[C@@H]2C)cc1 | . | 6.7 | . | . | . | .
NC(=O)c1c(NC(=O)c2cccs2)sc2c1CCCCCC2 | -25.1 | -71.4 | -9.6 | 15.6 | -118.7 | 118.0*
O=C(COC(=O)c1ccc[nH]c1=O)Nc1ccc(N2CCCCC2)cc1 | 46.0* | -6.9 | 56.0* | 87.5* | 77.6* | -77.2
O=C(NC(Cc1c[nH]c2ccccc12)C(=O)Nc1ccc(OC(F)(F)F)cc1)c1cccs1 (centres undefined) | 14.8 | 21.8 | 42.6 | -13.7 | 5.6 | -1.7
COc1cccc(CNC(=O)COC(=O)c2cc([N+](=O)[O-])ccc2N2CCCC2)c1 | 71.3* | 6.5 | -8.7 | -12.3 | 9.3 | -7.7
CC(=NNC(=S)N1CCCCC1)c1ccccn1 | 57.0* | -7.5 | -17.9 | 4.7 | . | .
COc1cc(NC(=S)N2CCCC(CO)C2)cc(OC)c1 (centres undefined) | -3.8 | -22.4 | -36.8 | 61.7* | 4.9 | -4.3
COc1ccccc1OCC(=O)Nc1sc2c(c1C(N)=O)CCC2 | -17.6 | -45.4 | 8.8 | 0.9 | -86.7 | 88.8*
O=C(N/C=C/c1ccccc1)c1ccccc1 | -18.1 | -91.7 | -56.5 | -8.7 | -112.5 | 109.1*
CC(C)c1ccc(/C=C/C(=O)NC(=S)Nc2ccc(CN3CCOCC3)cc2)cc1 | 10.6 | 6.5 | 71.3* | 99.9* | 9.0 | -12.6
COC1=C(Br)C(=O)c2ncccc2C1=O | 3.6 | ? | -0.6 | 10.2 | 65.0* | -62.9
CCCC(=O)Nc1ccc2c(c1)OC[C@@H](C)N(CCC)C[C@H](C)[C@H](OC)CN(C)C2=O | . | 12.0 | . | . | . | .
O=C(N/N=C/c1cc(Cl)cc([N+](=O)[O-])c1O)NC12CC3CC(CC(C3)C1)C2 | 0.2 | 38.7 | 42.7 | 66.4* | 8.3 | -7.7
CCN1CCN(c2ccc(S(=O)(=O)N3CCCCC3)cc2NC(=O)c2ccc([N+](=O)[O-])o2)CC1 | -19.9 | -0.1 | 4.3 | 0.4 | 94.8* | -94.5
SMILES | EBV LMP1 NFkB | LGR2 inh | TROY signal inh | TWEAK Fn14 block | TRPM1 prom inh | MITF act
O=C(Nc1ccc(Br)cc1)c1ccc2c(c1)OCO2 | -32.1 | -4.2 | -30.9 | 10.1 | -69.8 | .
N#CC1=C(N)OC2=C(C(=O)CCC2)[C@]12C(=O)N(CC(N)=O)c1ccccc12 | -3.5 | 24.5 | 6.6 | -14.2 | -1.4 | 1.4
Cc1ccc(Nc2c(-c3ccccn3)nc3cc(C)ccn23)cc1 | ? | 29.8 | 0.7 | -1.6 | 64.1* | -62.1
O=[N+]([O-])c1ccccc1COc1ccc(Cl)c2cccnc12 | -22.7 | -97.1 | -3.0 | 65.3* | -4.2 | 5.8
CCOc1ccc(-c2ccc(/C=C3/C(=N)N4C=CSC4=NC3=O)o2)c([N+](=O)[O-])c1 | 1.7 | 23.0 | 10.5 | 26.0 | 0.6 | 1.7
CO[C@H]1CN(C)C(=O)c2cc(NC(=O)C3CC3)ccc2OC[C@@H](C)N(Cc2ccccc2)C[C@@H]1C | . | -1.4 | . | . | . | .
Cc1ccc(NC(=O)C2CC(=O)N(c3ccc4c(c3)OCCO4)C2)cc1S(=O)(=O)N(C)C (centres undefined) | 1.2 | 12.7 | 21.2 | 7.6 | 4.5 | -3.7
CS(=O)(=O)Nc1ccccc1C(=O)NCC1(N2CCCCC2)CCCCC1 | 46.7* | 18.4 | 7.0 | 3.0 | 4.8 | -8.3
CCn1cnc2c(Nc3cccc(Cl)c3)nc(C#N)nc21 | -11.5 | -134.4 | -40.2 | 15.5 | -110.5 | 112.1*
Cc1ccc(NC(=O)c2cc(-c3ccc4c(c3)OCO4)on2)cc1 | -25.0 | -30.4 | -28.3 | -11.8 | -25.5 | 25.9
COc1ccc(NC(=O)Nc2ccc3c(c2)CC(=O)N([C@@H](C)CO)C[C@@H](C)[C@H](CN(C)S(=O)(=O)c2cn(C)cn2)O3)cc1 | . | 7.7 | . | . | . | .
O=C(O)c1ccc(N/N=C/c2cc3c(cc2[N+](=O)[O-])OCO3)cc1 | 7.5 | -24.4 | -7.4 | 34.1 | 22.8 | -24.4
COc1ccc(N(C(=O)c2cccnc2)S(=O)(=O)c2cc(OC)ccc2OC)cc1 | 3.0 | 26.1 | 3.2 | 14.9 | -2.7 | -1.7
C=CCNC(=O)/C(C#N)=C/c1c(C)nn(-c2ccc(Cl)cc2)c1Cl | -6.9 | 21.2 | -0.4 | 50.7* | 2.7 | 4.7
Cc1cccn2cc(-c3ccc(NC(=O)Cc4ccccc4)cc3)nc12 | -14.0 | -20.0 | 89.5* | -23.7 | . | .
c1ccc2oc(-c3ccc4nc[nH]c4c3)nc2c1 | -24.7 | . | -2.3 | -4.4 | -93.9 | 98.1*
CCCC#Cc1cnc2c(c1)C(=O)N([C@@H](C)CO)C[C@@H](C)[C@@H](CN(C)C(=O)CN1CCOCC1)O2 | . | -15.7 | . | . | . | .
Oc1cccc(CN2CCOCC2)c1O | -2.0 | 1.8 | 0.7 | 18.8 | 7.7 | -8.0
C[C@@H]1CCCCO[C@@H](CN(C)C(=O)c2ccccc2)[C@H](C)CN([C@H](C)CO)C(=O)c2cc(NC(=O)Nc3cccc4ccccc34)ccc2O1 | . | 12.8 | . | . | . | .

High-throughput results from PubChem.
